Compound activity from PubChem.
TTR transcr act – TTR transcription activators in neuroblastoma reporter cells, primary screen, cell-based, luminescence, SH-SY5Y, TTR promoter Gaussia luciferase | AID 1117267, 2014 | activation, % at 16.7 µM | 100% = recombinant luciferase protein wells | 1.3% of 92,000 active;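 active = activation above the mean of all tested compounds plus 3 SD, cut at about 9.5% in these data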;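 note: cells exposed to compounds for one day before reading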
HuH7 TTR inh – TTR promoter reporter inhibitors in hepatoma cells, counter-screen for TTR transcription activator project, cell-based, luminescence, HuH7 hepatoma; shares compounds with TTR transcr act; HuH7 TTR promoter-Gaussia luciferase reporter; inhibition, % at 16.7 µM; 4% of 1,100 active; AID 1117279, 2014;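 active = average inhibition above the solvent-only control wells' mean plus 3 SD, cut at about 15% in these data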;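 note: inhibitors lower well luminescence so higher value means more inhibition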
TTR up confirm – TTR transcription activators, retest, confirmation, cell-based, luminescence, SH-SY5Y, triplicate. SHSY5Y TTR promoter Gaussia luciferase; 100% = purified Lucia enzyme wells, no cells. activation, % at 16.7 µM. shares compounds with TTR transcr act. AID 1117280, 2014. 1,100 tested, under 10 active;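 active = mean activation above a set limit taken from the earlier primary screen, cut at about 11% in these data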
A number is an active result. Many of the other results were omitted from the sample, so hits are more common in it than they were.

For CC[C@H](C)[C@@H]1OC(=O)[C@H](C(C)C)N(C)C(=O)[C@H](C(C)C)NC(=O)[C@@H](C)[C@@H](CCCC#CBr)OC(=O)[C@H](C(C)C)N(C)C(=O)C2CCCN2C1=O (some centres undefined) the results were TTR transcr act inactive.
For O=c1[nH]c2ccccc2n1C1CCN(C(CCc2ccccc2)c2nnnn2-c2ccc3c(c2)OCCO3)CC1 (centres undefined) the results were TTR transcr act inactive.
`CC1c2ccccc2-n2nncc2CN1CC1CCCCC1` (centres undefined) gave TTR transcr act inactive.
Screening Brc1csc(N2CCNCC2)n1 returned TTR transcr act inactive.
`O=C(NC(Cc1ccccc1)P(=O)(O)Oc1ccccc1)OCc1ccccc1` (centres undefined) gave TTR transcr act inactive.
`CC(C)(C)OC(=O)NCCCCC(N)[P+](=O)O` (centres undefined) gave TTR transcr act inactive.
`CC(=O)C1CCC2C3CCC4CC(O)CCC4(C)C3C(O)CC12C` (centres undefined) gave TTR transcr act inactive.
CCOC(=O)[C@]12Cc3cc(C)ccc3[C@H]1N(C1CCCCC1)C(=O)c1cc(OC)ccc12 was read as TTR transcr act inactive.
`COc1cccc(C(=O)C2CCCN(Cc3cnn(C(C)C)c3)C2)c1` (centres undefined) gave TTR transcr act 10.6, HuH7 TTR inh inactive and TTR up confirm inactive.
O=C(Cc1ccccc1)N1CCN(CCCc2ccccc2)CC1 was read as TTR transcr act inactive.
O=C(Cc1ccc(Br)cc1)N1CCN(Cc2ccccc2)CC1 was read as TTR transcr act 11.4.
O=c1[nH]c(=S)n(-c2ccc(Cl)cc2)c(O)c1C=Nc1ccc(N2CCOCC2)cc1 was read as TTR transcr act inactive.
Screening CC(=O)C1CCC2C3CCC4CC(O)CCC4(C)C3C(=O)CC12C (centres undefined) returned TTR transcr act 11.9, HuH7 TTR inh inactive and TTR up confirm inactive.
For O=S(=O)(c1ccc(Cl)cc1)N1Cc2cc(Br)ccc2-n2nncc2C1 the results were TTR transcr act inactive.
Screening COc1cccc(C(=O)C2CCCN(Cc3cccc(C)n3)C2)c1 (centres undefined) returned TTR transcr act inactive.
Screening Cc1ccc(-n2c(O)c(/C=N/N3CCOCC3)c(=O)[nH]c2=S)cc1 returned TTR transcr act 10.0, HuH7 TTR inh inactive and TTR up confirm inactive.
Screening CC(=O)C1CCC2C3CC(O)C4CC(O)CCC4(C)C3CCC12C (centres undefined) returned TTR transcr act inactive.
`COc1ccc(Cn2c(O)c(/C=N/NC(=O)c3ccccc3)c(=O)[nH]c2=O)cc1` gave TTR transcr act inactive.
`CN1C(=O)[C@@]23C[C@]4(c5c[nH]c6ccccc56)c5ccccc5N(S(=O)(=O)c5ccccc5)[C@@H]4N2C(=O)[C@@H]1SS3` gave TTR transcr act inactive.
Screening CCn1c(O)c(/C=N/N2CCOCC2)c(=O)n(CC)c1=S returned TTR transcr act inactive.
COc1cccc(C(=O)C2CCCN(Cc3ccc(F)cc3)C2)c1 (centres undefined) was read as TTR transcr act inactive.
For Cc1ccc(CC(=O)N2CCN(Cc3ccccc3)CC2)cc1 the results were TTR transcr act inactive.
`COc1ccccc1-n1c(O)c(/C=N/NC(=S)Nc2ccccc2)c(=O)[nH]c1=S` gave TTR transcr act 13.5, HuH7 TTR inh inactive and TTR up confirm inactive.
Screening CCn1c(O)c(/C=N/NC(=O)c2ccccc2)c(=O)[nH]c1=S returned TTR transcr act inactive.
COc1ccc2c3c([nH]c2c1)[C@H](C=C(C)C)N1C(=O)[C@@H]2CCCN2C(=O)[C@@H]1C3 was read as TTR transcr act inactive.
Screening CO[C@H]([C@H](C)/C=C/N(C)C=O)[C@@H](C)C(=O)CC[C@H](C)[C@H](O)[C@H](C)[C@H]1OC(=O)/C=C/C(C)=C/[C@H](O)[C@H](OC)C[C@@H]2C=CC[C@@H](C[C@H](OC)[C@@H](CO)[C@@H](OC)C[C@@H](OC)[C@@H]1C)O2 returned TTR transcr act inactive.
Brc1ccc2c(c1)CN(CC1CCCCC1)Cc1cnnn1-2 was read as TTR transcr act 26.8, HuH7 TTR inh inactive and TTR up confirm inactive.
Screening O=C(O)c1cc2ccccc2n1C1CCN(Cc2ccccc2)CC1 returned TTR transcr act inactive.
Screening CC(C)C(CN1CCC(C)(c2cccc(O)c2)[C@@H](C)C1)NC(=O)C1Cc2ccc(O)cc2CN1 (some centres undefined) returned TTR transcr act inactive.
